From PubChem BioAssay (NCI) come the findings set out here.

Each structure is given as a SMILES string. About 83,000 compounds went through this panel and 20% of them were active in at least one assay; those are over-represented in the sample as a whole.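 The test compound was applied at a single concentration to cells in 96-well plates for 48 hours, and percent growth was recorded.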 A number with no mark means an inactive call. Activity calls are given as the source filed them. Rule for the calls: active = growth percent below 10; inactive = the rest.

Some test systems named below: NCI-H23 lung; NCI-H226 lung; NCI-H322M lung; HOP-62 NSCLC; NCI-H460 lung; HOP-92 NSCLC; NCI-H522 lung; A549/ATCC NSCLC; 786-0 renal.
What all share (experiment): NCI-60 one-dose screen, 48 h (100 = growth as untreated, 0 = no growth, -100 = all killed)
Conditions in all cases: 10 µM unless noted

In the case of `COc1cc(C2CC(=O)Nc3n[nH]c(-c4ccccc4)c32)cc(OC)c1OC` (stereo unspecified), the growth is 81.6% with NCI-H23 lung; 91.8% in the test with NCI-H226 lung; 94.1% in the test with NCI-H322M lung; 58% with HOP-62 NSCLC; 67.5% with NCI-H460 lung; 77.4% in the test with HOP-92 NSCLC. Moreover, the growth in the test with NCI-H522 lung was 30.1%; with A549/ATCC NSCLC, 46%; with 786-0 renal it was 75.3%.
For `O=C1Nc2ccccc2/C1=N/N=C/c1c[nH]c2ccccc12`, the growth is 82% in the test on NCI-H23 lung; 62.7% in the test on NCI-H226 lung; 72.9% with NCI-H322M lung; 67.3% in the test on HOP-62 NSCLC; 63% in the test on NCI-H460 lung; 75.2% in the test on HOP-92 NSCLC. In addition, the growth with NCI-H522 lung was 69.2%; in the test on A549/ATCC NSCLC it was 78.4%; with 786-0 renal it was 91.9%.
For `C=C1c2c(C)nn(-c3ccc(S(N)(=O)=O)cc3)c2N(C)C23CC1C1(C)c4c(C)nn(-c5ccc(S(N)(=O)=O)cc5)c4N(C)C(C)(CC12)C3` (stereo unspecified), the growth with NCI-H23 lung was 51.4%; with NCI-H226 lung, 40.7%; with NCI-H322M lung, 75.7%; in the test on HOP-62 NSCLC, 48.2%; in the test with NCI-H460 lung, 12.4%; in the test on HOP-92 NSCLC, 50.1%. For the same compound, the growth is 44% with NCI-H522 lung, 17.6% in the test with A549/ATCC NSCLC and 41.9% with 786-0 renal.
Turning to `Cl.Fc1c[c-]c(-c2ccccn2)c(F)c1.[Pt].c1ccc(P(c2ccccc2)C([PH+](c2ccccc2)c2ccccc2)[PH+](c2ccccc2)c2ccccc2)cc1`, the growth in the test on NCI-H23 lung was 5.53% (active); in the test on NCI-H226 lung, 12.5%; with NCI-H322M lung, 20.8%; in the test with HOP-62 NSCLC, 25.9%; in the test with NCI-H460 lung, 7.55% (active); in the test on HOP-92 NSCLC, -12.9% (active). For the same compound, the growth with NCI-H522 lung is 12%; in the test with A549/ATCC NSCLC, 15.4%; in the test with 786-0 renal, 22.5%.
For `Cc1nn(Cc2ccccc2)cc1C(=O)Nc1sc2c(c1C(N)=O)CCC(=O)C2`, the growth is 12.6% in the test with NCI-H23 lung; 71.9% in the test on NCI-H226 lung; 96.2% in the test with NCI-H322M lung; 84.6% with HOP-62 NSCLC; 86% with NCI-H460 lung; 31.2% in the test with HOP-92 NSCLC. For the same compound, the growth in the test on NCI-H522 lung is -3.17% (active); in the test on A549/ATCC NSCLC, 84.7%; in the test on 786-0 renal, 70.1%.
For the compound `O=C(Nc1ccccc1Cl)OCCN1CCOCC1`, the growth is 99.7% in the test on NCI-H23 lung; 99% in the test on NCI-H226 lung; 98.7% in the test on NCI-H322M lung; 106% in the test on HOP-62 NSCLC; 109% in the test with NCI-H460 lung; 85.6% with HOP-92 NSCLC. Moreover, the figures for the growth with NCI-H522 lung, with A549/ATCC NSCLC and with 786-0 renal were 64.5%, 98.5% and 88.7%, respectively.
As to `Cc1ccc(/C=C(\C#N)n2nnc3cc(Cl)c(Cl)cc32)cc1`, the growth in the test with NCI-H23 lung is 24.8%; with NCI-H226 lung, -9.44% (active); with NCI-H322M lung, 49.5%; in the test with HOP-62 NSCLC it was 33.8%; in the test with NCI-H460 lung it was 12.8%; in the test with HOP-92 NSCLC it was -7.83% (active). Besides, the growth in the test with NCI-H522 lung is 17.3%; in the test on A549/ATCC NSCLC, 38.8%; with 786-0 renal, 5.73% (active).
With `CCN(CC)CC(=O)Nc1cccc(C(=O)OC(C)C)c1`, the growth with NCI-H23 lung is 92.1%; in the test with NCI-H226 lung it was 96.5%; with NCI-H322M lung, 96.8%; with HOP-62 NSCLC, 92.2%; in the test on NCI-H460 lung, 112%; with HOP-92 NSCLC, 82%. For the same compound, the values for the growth in the test with NCI-H522 lung, in the test with A549/ATCC NSCLC and in the test on 786-0 renal were 66.3%, 93.7% and 79.8%, respectively.
Turning to `N#Cc1c(N)n2c(nc1=Nc1ccc(Cl)cc1)sc1cc(Cl)ccc12`, the growth is 66.6% in the test with NCI-H23 lung; 36.7% with NCI-H226 lung; 91% with NCI-H322M lung; 96.9% with HOP-62 NSCLC; 95.1% with NCI-H460 lung; 76.6% in the test with HOP-92 NSCLC. Moreover, the figures for the growth with NCI-H522 lung, in the test on A549/ATCC NSCLC and with 786-0 renal were 93%, 75.4% and 51.4%, respectively.
For the compound `O=C(c1ccccc1)c1ccc(Cl)c([N+](=O)[O-])c1`, the growth in the test on NCI-H23 lung was 100%; with NCI-H226 lung, 104%; in the test with NCI-H322M lung, 90.6%; in the test on HOP-62 NSCLC, 124%; in the test with NCI-H460 lung it was 101%; in the test with HOP-92 NSCLC, 99.1%. For the same compound, the growth was 77% with NCI-H522 lung, 103% with A549/ATCC NSCLC and 103% in the test on 786-0 renal.
Regarding `O=C1Nc2ccccc2/C1=N/N=C/c1ccsc1`, the growth in the test on NCI-H23 lung is 95.2%; with NCI-H226 lung it was 106%; with NCI-H322M lung it was 100%; in the test on HOP-62 NSCLC, 110%; in the test with NCI-H460 lung, 105%; in the test on HOP-92 NSCLC it was 109%. The growth in the test on NCI-H522 lung is 93.8%; with A549/ATCC NSCLC, 107%; in the test on 786-0 renal, 108%.
Regarding `CCN(CC)N=Nc1nn(C(=O)Nc2ccc(Cc3ccccc3)cc2)c2ccc(Cl)cc12`, the growth is 90.4% in the test on NCI-H23 lung; 84% with NCI-H226 lung; 82.5% in the test with NCI-H322M lung; 86.9% in the test with HOP-62 NSCLC; 25.7% with NCI-H460 lung; 102% in the test with HOP-92 NSCLC. Further, the growth was 67.3% in the test on NCI-H522 lung, 67.7% in the test on A549/ATCC NSCLC and 59.5% in the test with 786-0 renal.
`COc1cc(C2C=C(c3cccc(NC(C)=O)c3)Nc3ncnn32)cc(OC)c1OC` (stereo unspecified): the growth is 29.8% in the test with NCI-H23 lung; 43.5% in the test with NCI-H226 lung; 37% with NCI-H322M lung; 62.6% in the test with HOP-62 NSCLC; 14.6% in the test on NCI-H460 lung; 68.9% in the test with HOP-92 NSCLC. For the same compound, the growth in the test with NCI-H522 lung was -3.09% (active); with A549/ATCC NSCLC it was 45.5%; with 786-0 renal, 50.1%.
Consider `C=C1c2c(C)nn(-c3ccc(NC(C)=O)cc3)c2N(C)C23CC1C1(C)c4c(C)nn(-c5ccc(NC(C)=O)cc5)c4N(C)C(C)(CC12)C3` (stereo unspecified), for which the growth with NCI-H23 lung is 58.2%; in the test on NCI-H226 lung it was 47.2%; in the test on NCI-H322M lung it was 61.2%; with HOP-62 NSCLC it was 55.9%; with NCI-H460 lung it was 8.58% (active); in the test on HOP-92 NSCLC, 65%. Further, the growth is 42.9% in the test with NCI-H522 lung, 26.3% in the test on A549/ATCC NSCLC and 43.5% with 786-0 renal.
